Bioassay records: PubChem BioAssay, Broad Institute
The list is not random: actives were taken first. Their share in the collection is about 6.7%.
C diff HTS: C. difficile growth inhibitors, primary screen, HTS | Clostridium difficile clinical isolate growth, OD600, 24 h; stronger effect = lower value | growth activity, negative = inhibition, % at 16 µg/mL (by protocol) | 86,000 tested, 0.25% active | AID 1259249, 2017;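 active = mean growth activity at or below -80% and every replicate also at or below -80%; inconclusive = mean at or below -80% but some replicate above -80%; inactive = mean growth activity above -80%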;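 note: 0% = DMSO wells and -100% = levofloxacin 16 µg/mL wells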
T cruzi growth-1: T. cruzi intracellular proliferation inhibitors, primary screen, cell-based, beta-gal Tulahuen parasites, NIH3T3 host, luminescence. T. cruzi beta-gal in NIH3T3, GalScreen luminescence, 90 h. inhibition, % at 8.34 µM. 77,000 tested, 5.9% active;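 active = mean inhibition above about 93%, with at least 55% of replicates each passing it, limit read from the data, passing the limit was not always enough; inconclusive = only one of those two conditions holds; inactive = neither condition holds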
Pf Dd2 growth: P. falciparum Dd2 growth inhibitors, primary screen, SYBR Green fluorescence, single dose replicates | 72 h; stronger effect = lower value | AID 1159554, 2015 | activity change, % at 10 µM | 94,000 tested, 2.3% active; in the data active = activity change below about -80%; inconclusive = no clear call, values can overlap the other calls
T cruzi growth-2: T. cruzi intracellular proliferation inhibitors, confirmation, cell-based, NIH3T3 host, beta-gal parasite, luminescence, cherry-pick. inhibition, % at 8.35 µM. 5,600 tested, 72% active. shares compounds with T cruzi growth-1. T. cruzi beta-gal in NIH3T3, GalScreen luminescence, 90 h;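 active = mean replicate inhibition above about 95% and at least 55% of replicates individually reaching it, limit read from the data; inconclusive = only one of the two criteria is met; inactive = neither criterion is met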
T cruzi growth-3: inhibitors of intracellular T. cruzi replication, confirmation, NIH3T3 host cells, beta-gal parasites, cherry-pick, set 2. shares compounds with T cruzi growth-1. T. cruzi beta-gal in NIH3T3, GalScreen luminescence, 90 h. inhibition, % at 2.09 µM. 5,600 tested, 21% active;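 active = mean inhibition above about 95%, with at least 55% of replicates also reaching it, limit read from the data; inconclusive = meets just one of the two conditions; inactive = meets neither condition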;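 note: plate controls were neutral control median for no effect and positive control median for full effect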
3T3 cytotox: cytotoxicity in mouse NIH/3T3 fibroblasts, confirmation, cytotoxicity control for T. cruzi proliferation inhibitor project, cell-based, cherry-pick, single point; 5,600 tested, 14% active; AID 651742, 2012; cytotoxicity (signal decrease), % at 8.35 µM; NIH/3T3 viability, CellTiter-Glo ATP luminescence, 90 h; shares compounds with T cruzi growth-1;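 active = mean signal decrease across replicates above about 35% based on untreated-well scatter, with enough replicates individually passing, limit read from the data; inconclusive = no rule stated though some were filed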;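 note: 0% = median of neutral control wells and 100% = median of positive control wells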
3T3 cytotox 2: NIH/3T3 fibroblast cytotoxicity, confirmation, cytotoxicity control, cell-based, cherry-pick, single point, set 2 | shares compounds with T cruzi growth-1 | 5,600 tested, 56% active | NIH/3T3 viability, CellTiter-Glo ATP luminescence, 90 h | inhibition, % at 24.9 µM;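 active = mean loss of cell viability signal at or above a set limit, and enough replicates individually reaching it; inconclusive = meets only the mean limit or only the replicate share; inactive = meets neither condition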;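 note: 0% = median of neutral control wells and 100% = median of positive control wells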
* hit, by the source's call; ? = inconclusive; · = no result given.

SMILES	C diff HTS	T cruzi growth-1	Pf Dd2 growth	T cruzi growth-2	T cruzi growth-3	3T3 cytotox	3T3 cytotox 2
C[C@@H]1CN([C@H](C)CO)C(=O)c2cccc(NC(=O)CCCCCC(=O)Nc3ccccc3N)c2O[C@H]1CN(C)Cc1ccc(-c2ccccc2)cc1	-2	?	-92*	84	-14	-3	-7
COc1ccc(C#Cc2ccc3c(c2)[C@H]2[C@H](CCN2C(=O)CC2CC2)[C@H](CO)N3)cc1	-8	?	-22	98*	52	6	21
C[C@@H]1CN([C@@H](C)CO)C(=O)c2cc(NC(=O)C3CCCCC3)ccc2O[C@@H](C)CCCCO[C@H]1CN(C)C(=O)CCCN(C)C	3	-1	25	·	·	·	·
CCCNC(=O)[C@H]1[C@H](CO)[C@H]2Cn3c(ccc(-c4ccccc4OC)c3=O)[C@@H]1N2C(=O)NCCC	0	-4	11	·	·	·	·
CO[C@H]1CN(C)C(=O)c2cc(NC(C)=O)ccc2OC[C@@H](C)N(CCC(F)(F)F)C[C@@H]1C	·	76	-2	·	·	·	·
CCS(=O)(=O)N1CC(=O)N2[C@H](CO)[C@@H](c3ccc(C#CCC4CCCC4)cc3)[C@@H]2C1	-12	·	-3	·	·	·	·
COc1cccc(NC(=O)N[C@H]2CC[C@H](CC(=O)NCc3ccccn3)O[C@H]2CO)c1	-1	-46	0	·	·	·	·
C[C@@H]1CN([C@H](C)CO)C(=O)c2cccc(NC(=O)Nc3ccc4c(c3)OCO4)c2O[C@@H]1CN(C)C(=O)Nc1ccccc1	-3	63	-75	·	·	·	·
O=C(c1ccc(F)cc1)N1CCCCN2[C@H](CO)[C@H](c3ccc(-c4ccccc4)cc3)[C@H]2C1	36	65	-23	·	·	·	·
CN1c2ccc(Br)cc2[C@@H]2[C@@H](CCN2S(=O)(=O)c2ccccc2F)[C@H]1CO	-4	58	4	·	·	·	·
C[C@H](CO)N1C[C@H](C)[C@H](CN(C)C(=O)Nc2cccc3ccccc23)Oc2ncc(-c3ccc(F)cc3)cc2C1=O	6	79	-37	·	·	·	·
O=C(C[C@@H]1CC[C@H](NC(=O)c2ccncc2)[C@@H](CO)O1)NCC1CC1	1	·	·	·	·	·	·
O=C(Nc1ccc2c(c1)[C@@H]1C[C@@H](CC(=O)N3CCCCC3)O[C@H](CO)[C@@H]1O2)C1CCC1	·	26	20	·	·	·	·
CCC(=O)Nc1ccc2c(c1)OC[C@@H](C)N(C(=O)COC)C[C@H](C)[C@@H](OC)CN(C)C2=O	-2	-3	12	·	·	·	·
Cc1ccccc1S(=O)(=O)N1CC[C@@H]2[C@H]1c1cc(Br)ccc1N(C)[C@H]2CO	5	76	-25	·	·	·	·
COc1ccc(S(=O)(=O)N(C)C[C@@H]2OCCCC[C@@H](C)Oc3ccc(NC(=O)C4CCCCC4)cc3C(=O)N([C@@H](C)CO)C[C@H]2C)cc1	6	106*	-69	107*	40	9	21
N#C[C@H]1N[C@@H](CO)[C@@H]1c1ccc(C#Cc2ccccc2F)cc1	-13	99*	-8	97*	91	0	106*
C[C@H](CO)N1C[C@H](C)[C@H](CN(C)C(=O)Cc2ccncc2)Oc2cc(C#CC3CCCC3)ccc2S1(=O)=O	3	116*	-79	109*	63	34	33*
C[C@H]1CCCCO[C@H](CN(C)S(=O)(=O)c2ccc(F)cc2)[C@@H](C)CN([C@@H](C)CO)C(=O)c2cc(NC(=O)Nc3ccc(C(F)(F)F)cc3)ccc2O1	·	86	-59	·	·	·	·
O=C(C[C@H]1CC[C@H]2[C@@H](COC[C@H](O)CN2Cc2cc(F)ccc2F)O1)N[C@H]1CCN(Cc2ccccc2)C1	4	124*	-75	106*	72	-20	-1
